Screens (PubChem)
FXIa inh mix – inhibitors of human coagulation factor XIa, pooled mixtures. inhibition, % at 5 µM. 62,000 compounds, 0.19% hits. purified FXIa, fluorogenic substrate. P03951;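 note: each value is inhibition by a whole ten-compound pool holding the compound; 0% = enzyme with no mixture and 100% = wells lacking enzyme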
JNK3 blocker – blocks human JNK3 kinase activity | AID 746 | P53779 | inhibition, % at 8 µM | purified JNK3 kinase activity, HTS | 60,000 compounds, 0.61% hits; in the data active = inhibition above about 17%;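 note: 0% = DMSO and 100% = reference inhibitor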
Her2 expr inh – lowers expression of human Her2 kinase. P04626. SKBR-3 HER2 protein level, AlphaScreen, 18-24 h; active compounds read low. HER2 level % of control, % at 10 µM. 65,000 compounds, 0.69% hits. AID 645;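 active = HER2 level under 5% of the carrier-only control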;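 note: 100% = DMSO carrier and 0% = 500 nM PU-H71 HSP90 inhibitor; lower value means stronger loss of Her2 protein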
M1 ag – agonists of M1 muscarinic receptor; B-score at 10 µM; CHO-M1 cells, Fluo-4 calcium fluorescence, agonist mode; active compounds read high; AID 626; 64,000 compounds, 3% hits;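 active = fluorescence rise, raw or as B-score row- and column-corrected plate score, outside the 99.7% band of its plate's samples, either direction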
M1 antag – blocks the rat M1 muscarinic receptor response to acetylcholine | B-score at 10 µM | 64,000 compounds, 3.4% hits | CHO-M1 cells, Fluo-4 calcium, ACh EC80 antagonist mode; active compounds read low | P08482;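 active = calcium fluorescence response, raw or row-and-column corrected B-score, differing from the plate sample mean either way at a set confidence level, mostly lower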
FXIIa inh mix – blocks human factor XIIa in pooled compound mixtures. inhibition, % at 5 µM. P00748. 62,000 compounds, 0.2% hits. AID 684. purified FXIIa, fluorogenic substrate;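 note: 0% = enzyme without compound and 100% = no enzyme blank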
Target sequence (P00748 20-372 limits assumed): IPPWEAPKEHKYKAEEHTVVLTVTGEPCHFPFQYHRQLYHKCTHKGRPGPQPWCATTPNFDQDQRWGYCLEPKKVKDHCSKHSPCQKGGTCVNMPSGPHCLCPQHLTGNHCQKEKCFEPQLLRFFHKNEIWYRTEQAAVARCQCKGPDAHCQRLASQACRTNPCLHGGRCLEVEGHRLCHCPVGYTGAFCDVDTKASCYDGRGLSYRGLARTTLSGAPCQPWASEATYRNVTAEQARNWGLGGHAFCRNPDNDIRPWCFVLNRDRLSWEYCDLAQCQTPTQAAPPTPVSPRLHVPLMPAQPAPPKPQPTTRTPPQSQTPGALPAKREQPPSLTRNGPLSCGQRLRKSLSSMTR
Target sequence (P00748 373-615 limits assumed): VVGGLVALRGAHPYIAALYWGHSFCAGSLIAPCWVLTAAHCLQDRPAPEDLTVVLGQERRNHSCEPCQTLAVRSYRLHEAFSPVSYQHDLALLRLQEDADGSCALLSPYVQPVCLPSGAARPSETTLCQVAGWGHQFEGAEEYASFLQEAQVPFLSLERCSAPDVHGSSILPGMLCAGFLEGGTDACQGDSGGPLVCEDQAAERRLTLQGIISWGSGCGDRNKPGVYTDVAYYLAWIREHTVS
* = called active by the depositor; · = not tested or not shown. Shown are actives, neighbours in structure and some others; about 6.9% of the full set was active somewhere. Cut-off read from the data, not from the text of the source, unless noted: active = inhibition above about 20% (passing the limit was not always enough); inactive = the rest.

SMILES	FXIa inh mix	JNK3 blocker	Her2 expr inh	M1 ag	M1 antag	FXIIa inh mix
O=C(NCCCN1CCOCC1)c1ccc(Br)cc1	0	3	127	-0.32	0.021	11
COc1cccc(/C=N/n2c(SC)nnc2-c2ccccc2)c1O	4	7	63	7.2*	-1	7
Cc1[nH]n(C(C)(C)C)c(=O)c1Sc1ccc(Cl)cc1	4	-3	90	-0.02	-0.33	2
O=C(CSc1nc2ccccc2o1)Nc1ccccc1	6	-5	82	0.75	0.59	5
CC(C)CC1(C)NC(=O)N(CCN2C(=O)c3ccccc3C2=O)C1=O (stereo not given)	10	-2	113	-0.12	0.64	2
Cc1cc(N2CCOCC2)nc2cc(O)ccc12	-5	0	90	0.48	0.53	8
Cc1ccc(C2CC(=O)N3CN(c4ccc(Br)cc4)CSC3=C2C#N)o1 (stereo not given)	5	-5	-19*	-0.022	-0.22	2
CCC(c1nnnn1Cc1ccco1)N(Cc1cc2cc(C)cc(C)c2[nH]c1=O)CC1CCCO1 (stereo not given)	4	7	9	-0.56	0.13	8
O=C(NCc1cccnc1)c1cccc2c1C(=O)N(C1CCCCC1)C2	4	26*	91	·	·	8
CCc1ccccc1NC(=O)Cn1nnc(-c2cccnc2)n1	0	-2	81	-0.63	0.21	14
CCCSC1=N/C(=C\C=C\c2ccco2)C(=O)S1	9	5	-3.4*	-1.1	0.11	7
CCOC(=O)C(C(C)=O)c1c(Br)c(O)c(O)c2c(C(=O)c3ccc(C)cc3)coc12 (stereo not given)	10	-3	-21*	-0.22	0.22	6
Cc1sc2nc(-c3cccs3)nc(N3CCCN(C)CC3)c2c1C	-4	-8	28	-0.0084	-2.2*	4
COc1cccc(CNc2ccc(N3CCCCC3)cc2)c1OC	11	0	57	-0.017	-1.1	-1
Cc1ccc(CC2CC(=O)N(c3ccc(Cl)cn3)C2=O)cc1 (stereo not given)	1	-5	132	-0.81	0.52	-15
O=C(COC(=O)c1ccccn1)Nc1c(Cl)cccc1Cl	7	0	86	-0.38	1.3	0
Cc1ccnc(NC(=O)CCCOc2cc(=O)n(C)c3ccccc23)c1	-1	27*	17	-0.2	-0.67	-2
CC(=O)Nc1cccc(NC(=O)c2c(-c3ccccc3Cl)noc2C)c1	8	-3	-19*	-0.051	-0.0084	2
O=C1N2c3ccccc3CCc3cccc(c32)C1(O)C(F)(F)F (stereo not given)	3	-6	112	-1.5	0.27	7
CC(c1ccco1)N(C(=O)CSc1ccc(Br)cc1)c1ccccn1 (stereo not given)	5	2	69	0.43	0.38	9
COc1cccc(-c2nnn(CC(=O)O)n2)c1	10	0	-22*	-0.56	0.66	3
Nc1nnnn1CC(=O)OCc1cccc(Br)c1	·	8	115	-0.52	-0.21	·
Cn1c(C(=O)N2CCCc3ccccc32)cc2sccc21	7	3	91	0.033	-0.16	6
OCCNc1nc(C2CC2)nc2c1nnn2Cc1ccccc1Cl	8	-3	80	-0.27	-0.073	-1
CCc1cc(-c2[nH]ncc2-c2ccc3c(c2)OCO3)c(O)cc1O	-3	4	-1.1*	3.2	-0.0031	8
SMILES	FXIa inh mix	JNK3 blocker	Her2 expr inh	M1 ag	M1 antag	FXIIa inh mix
CCOC(=O)CC(N)c1ccc2c(c1)OCO2 (stereo not given)	6	-6	-21*	0.11	0.79	1
CCOC(=O)N1CCN(c2ncnc3c2oc2nc(CC(C)C)c4c(c23)CCC4)CC1	7	-5	38	0.52	2	1
N#CCCSc1ncnc2c1oc1ccccc12	8	28*	134	-0.24	-1.2	-3
CC(C)Oc1ccc(NC(=O)c2ccncc2)cc1	2	-5	75	-1.2	-1.2	6
CC1CCc2c(sc3ncnc(N4CCOCC4)c23)C1 (stereo not given)	0	·	-29*	-1.3	-0.43	2
O=c1[nH]c(CN2CCCCC2)nc2c1C1(CCCC1)Cc1ccccc1-2	6	0	65	-0.31	0.075	-1
C/C(=N\O)C(=O)C(CN1CCCCC1)CN1CCCCC1	-5	-2	-12*	-0.64	-0.34	3
Cc1ccc(NC(=O)NC2(C(=O)NCc3ccco3)CCCCC2)cc1	7	-7	101	0.46	0.44	-1
CCCC1C(C#N)=C(N)Oc2n[nH]c(C(C)(C)C)c21 (stereo not given)	-9	9	82	-0.8	-1.3	7
Cc1ccccc1-n1nc(C)c2cc(C(=O)NCc3cccnc3)sc21	9	57*	37	-0.11	-0.36	6
Cc1oc(-c2cccc(Cl)c2)nc1CN1CCCC(C(=O)NCc2ccco2)C1 (stereo not given)	9	-5	78	-0.85	-0.0098	2
Cc1ccc2c(c1)N(CC(=O)OC(CC(C)C)C(=O)NC1CCCC1)C(=O)CO2 (stereo not given)	7	-5	-24*	1.5	-0.12	8
COC(=O)c1ccc(OC(=O)C2CC(=O)N(c3ccc(C)cc3C)C2)cc1 (stereo not given)	31*	-4	114	-0.73	0.75	-4
Cc1ncsc1C(=O)NCc1ccc(N2CCCC2=O)cc1	-5	6	103	0.25	-1.5	6
O=C(NCCN1CCOCC1)c1cc2sccc2n1Cc1ccc(F)cc1	0	3	83	-0.83	-0.92	5
S=C(c1ccc(-c2ccccc2Cl)o1)N1CCOCC1	14	2	97	0.8	1.1*	5
COc1cccc(-n2c(SCC(=O)N3CCOCC3)nnc2-c2c[nH]c3ccccc23)c1	24*	0	91	0.071	1.1	6
Cc1cc2c(s1)c1cnn(CC(=O)NCCc3ccccc3)c(=O)c1n2C	8	·	98	0.0053	3.1*	-8
COC(=O)c1sccc1NC(=O)CN1CCN(c2ccc(F)cc2)CC1	-4	47*	117	0.0054	0.6	3
Cc1cccc(-n2c(Cc3cc(=O)[nH]c(=O)[nH]3)nnc2SCC(=O)N2CCCCC2)c1	21*	-2	113	0.94	-0.86	11
CCC(C(=O)Nc1ccccc1OC)n1c(C(=O)OC)cc2ccsc21 (stereo not given)	2	-2	55	-0.22	0.12	7
CC(=O)Oc1cc2c(C(=O)NCc3ccncc3)c(C)oc2c2ccccc12	3	-10	49	6.1*	2*	2
Cc1ccc(NC(=O)c2cc(-c3cccc(O)c3)on2)cc1C	4	-4	84	-0.032	-0.19	-1
c1ccc(-c2csc3ncn4nnnc4c23)cc1	5	5	83	1.4	1.3	9
COc1ccc(C2C(C(=O)Nc3cccnc3)=C(C)Nc3nc(-c4cccs4)nn32)cc1OC (stereo not given)	2	-4	89	-0.55	-0.2	10
COc1ccc(-n2c(Cn3c(=O)sc4ccccc43)nnc2SCC(=O)N2CCOCC2)cc1	14	-2	-17*	0.64	-0.69	12
COC(=O)c1ccc(COC(=O)C23CC4CC(CC(O)(C4)C2)C3)o1	-2	-3	120	-0.21	-0.27	4
